Screening results (PubChem)
Rows were chosen to be rich in hits. Some 2.3% of all compounds tested hit in one or more screens of this group.
M1 PAM parental – nonselective activator or artifact in parental CHO-K1 calcium assay; AID 602247; 360,000 tested, 0.02% active; ATP EC20, Fluo-8 calcium fluorescence; 0% at ATP EC20, 100% at ATP max; activation, % at 3 µM;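 active = activation above the run cutoff, the mean activation of all test compounds plus 3 SD, cut at about 40% in these data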;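 also: peak over basal fluorescence ratio in a 140 s read after ATP addition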
M1 antag – antagonists of human M1 muscarinic receptor; P11229; CHO-K1 hM1, Fluo-8 calcium fluorescence, ACh EC80 antagonist; inhibition, % at 3 µM; 360,000 tested, 1.3% active;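 active = percent inhibition above its own plate's cutoff, namely the mean of that plate's compound wells plus 3 SD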;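 also: peak over basal fluorescence ratio during 140 s after agonist addition; 0% = ACh EC80 plus DMSO and 100% = DMSO alone without agonist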
Target sequence (P11229 whole entry, looked up): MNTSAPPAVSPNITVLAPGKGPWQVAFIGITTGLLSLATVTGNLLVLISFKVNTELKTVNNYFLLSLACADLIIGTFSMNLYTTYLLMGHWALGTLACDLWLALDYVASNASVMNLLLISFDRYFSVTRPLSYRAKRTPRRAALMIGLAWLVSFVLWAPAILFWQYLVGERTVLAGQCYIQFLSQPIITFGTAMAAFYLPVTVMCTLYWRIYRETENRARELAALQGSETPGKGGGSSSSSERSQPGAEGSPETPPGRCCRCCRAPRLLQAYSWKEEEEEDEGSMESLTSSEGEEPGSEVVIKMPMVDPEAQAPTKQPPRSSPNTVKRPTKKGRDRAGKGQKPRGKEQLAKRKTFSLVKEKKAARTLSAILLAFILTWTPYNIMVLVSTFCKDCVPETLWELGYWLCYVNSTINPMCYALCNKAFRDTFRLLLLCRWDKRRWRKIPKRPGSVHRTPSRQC
CHO-K1 Ca antag – nonselective inhibitor or artifact in parental CHO-K1 cells; ATP-induced calcium, Fluo-8 fluorescence; inhibition, % at 3 µM; 360,000 tested, 0.6% active;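 active = inhibition above a per-plate cutoff, the plate's mean sample inhibition plus 3 SD, cut at about 24% in these data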;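 also: 0% = DMSO plus EC80 ATP and 100% = DMSO alone without ATP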
M1 ag parental – M1 agonist counterscreen hit in parental CHO-K1 cells; Fluo-8 calcium fluorescence; scaled to maximal ATP response, vehicle zero; activation, % at 3 µM; 360,000 tested, 0.48% active; in the data active = activation above about 15%;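 also: untransfected CHO-K1 host cells lacking M1 receptor as counterscreen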
CHRM1 agonist – agonists of human M1 muscarinic receptor. AID 588814. CHO-K1 hM1, Fluo-8 calcium fluorescence, agonist mode; 0% DMSO, 100% acetylcholine EC100. activation, % at 3 µM. 360,000 tested, 0.33% active;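 active = activation above the run's mean compound activation plus 3 SD, cut at about 16% in these data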;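 also: peak over basal fluorescence ratio within a 140 s kinetic read after compound addition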
CHRM1 PAM – human CHRM1 positive allosteric modulation | P11229 | CHO-K1 hM1, Fluo-8 calcium fluorescence, ACh EC20; 0% = ACh EC20, 100% = maximal ACh | activation, % at 3 µM | 360,000 tested, 0.088% active; in the data active = activation above about 19%, passing the limit was not always enough
Numbers without * were called inactive.

Results for N#C/C(=C(/O)CN1CCCC1)c1nc(-c2ccccc2)cs1 ?
M1 PAM parental: -2.7; M1 antag: -6.0; CHO-K1 Ca antag: -6.0; M1 ag parental: 0.2; CHRM1 agonist: -4.0; CHRM1 PAM: 6.6

Results for CC(NC(=O)Nc1ccc(Cl)cc1)c1ccccc1 (stereo unspecified) ?
M1 PAM parental: 4.6; M1 antag: -9.7; CHO-K1 Ca antag: 1.2; M1 ag parental: 28.6*; CHRM1 agonist: 0.6; CHRM1 PAM: 1.9

Results for CC1(C)[C@H]2CC=C(CN3CCC(N4CCC(C(=O)N5CCCC5)CC4)CC3)[C@@H]1C2 ?
M1 PAM parental: -20.3; M1 antag: 61.9*; CHO-K1 Ca antag: 5.6; M1 ag parental: 0.6; CHRM1 agonist: -8.2; CHRM1 PAM: -25.6

What do the screens show for `Cc1ccccc1S(=O)(=O)N(C)C[C@@H]1OCc2cnnn2CCCC(=O)N([C@@H](C)CO)C[C@@H]1C`?
M1 PAM parental: 17.2; M1 antag: -1.8; CHO-K1 Ca antag: -7.8; M1 ag parental: -0.1; CHRM1 agonist: -10.2; CHRM1 PAM: -7.4

Results for COc1ccc(CCNC(=O)c2ccc(CN3CCC(Cc4ccccc4)CC3)cc2)cc1OC ?
M1 PAM parental: 6.5; M1 antag: 47.7*; CHO-K1 Ca antag: 1.1; M1 ag parental: 1.0; CHRM1 agonist: -6.8; CHRM1 PAM: -26.3

How did CCN(CC(=O)Nc1ccc(S(=O)(=O)N2CCOCC2)cc1)Cc1ccccc1 do in these assays?
M1 PAM parental: -3.3; M1 antag: -7.3; CHO-K1 Ca antag: 7.0; M1 ag parental: 0.2; CHRM1 agonist: -7.1; CHRM1 PAM: 1.4

How did CCN1/C(=C\C=C(C(C)=O)C(C)=O)Sc2ccccc21 do in these assays?
M1 PAM parental: 5.3; M1 antag: -11.0; CHO-K1 Ca antag: 2.6; M1 ag parental: 16.7*; CHRM1 agonist: 6.5; CHRM1 PAM: 6.1

What do the screens show for `CCCN1C2CCCC1CC(NC(=O)c1ccccc1)C2` (stereo unspecified)?
M1 PAM parental: -3.2; M1 antag: 41.9*; CHO-K1 Ca antag: -1.2; M1 ag parental: 0.0; CHRM1 agonist: -5.9; CHRM1 PAM: -16.1

What do the screens show for `Cc1cc(-c2ccc(C)c(S(=O)(=O)NCC3CCN(Cc4ccc(F)cc4)CC3)c2)on1`?
M1 PAM parental: 0.2; M1 antag: -5.8; CHO-K1 Ca antag: -13.7; M1 ag parental: 3.8; CHRM1 agonist: -3.8; CHRM1 PAM: -4.4

Results for Cc1cc[n+](CC(=O)c2ccc(NC(=O)c3ccccc3)cc2)cc1 ?
M1 PAM parental: -10.5; M1 antag: 31.9*; CHO-K1 Ca antag: 6.5; M1 ag parental: 0.3; CHRM1 agonist: -5.9; CHRM1 PAM: -12.3

How did c1ccc(COc2ccc(Nc3ncnc4nc[nH]c34)cc2)cc1 do in these assays?
M1 PAM parental: -0.4; M1 antag: -3.4; CHO-K1 Ca antag: 24.5*; M1 ag parental: 1.4; CHRM1 agonist: 10.3; CHRM1 PAM: 1.4

Results for COc1ccc(-c2cc(C(=O)N(C)Cc3nc4ccccc4c(=O)[nH]3)c3ccccc3n2)cc1OC ?
M1 PAM parental: 12.5; M1 antag: 32.6*; CHO-K1 Ca antag: -5.5; M1 ag parental: 5.2; CHRM1 agonist: 0.5; CHRM1 PAM: -12.1

How did COc1cccc(NC(=O)C2CCN(S(=O)(=O)c3ccc4[nH]c(=O)ccc4c3)CC2)c1 do in these assays?
M1 PAM parental: 11.8; M1 antag: -3.9; CHO-K1 Ca antag: -0.2; M1 ag parental: -0.2; CHRM1 agonist: -3.8; CHRM1 PAM: 5.8

What do the screens show for `CSc1ncnc2c1ncn2CCCN1CCN(c2ncccn2)CC1`?
M1 PAM parental: -9.7; M1 antag: 31.2*; CHO-K1 Ca antag: -1.3; M1 ag parental: 0.7; CHRM1 agonist: -8.7; CHRM1 PAM: -15.8

Results for O=C(Cc1ccccc1[N+](=O)[O-])Nc1ccc2c(c1)OCCO2 ?
M1 PAM parental: 18.6; M1 antag: 10.4; CHO-K1 Ca antag: -5.1; M1 ag parental: 0.0; CHRM1 agonist: -9.2; CHRM1 PAM: 3.0

What do the screens show for `C[C@H](NC(=O)C1CCN(C(=O)[C@@H]2CCCN2C(=O)OC(C)(C)C)CC1)C(=O)NCc1ccc(F)cc1`?
M1 PAM parental: 19.9; M1 antag: 0.7; CHO-K1 Ca antag: -12.3; M1 ag parental: 0.3; CHRM1 agonist: -4.5; CHRM1 PAM: -0.7

What do the screens show for `COc1ccc(C[C@@H]2CN3C(=NC[C@@H]3Cc3ccc(O)cc3)N2C[C@H](C)NC(=O)CCC2CCCCC2)cc1`?
M1 PAM parental: 8.1; M1 antag: 48.3*; CHO-K1 Ca antag: -5.7; M1 ag parental: -0.1; CHRM1 agonist: -14.3; CHRM1 PAM: -37.2

Results for CC(=O)N1CC(C)Sc2ccc(S(=O)(=O)NCc3ccc(Cl)cc3)cc21 (stereo unspecified) ?
M1 PAM parental: 7.3; M1 antag: 14.8; CHO-K1 Ca antag: -4.1; M1 ag parental: 14.8; CHRM1 agonist: 0.6; CHRM1 PAM: -5.8

What do the screens show for `O=C(NCc1ccco1)c1ccc2c(c1)N(Cc1ccccc1)C(=O)CS2`?
M1 PAM parental: -7.3; M1 antag: 24.1; CHO-K1 Ca antag: -21.9; M1 ag parental: 1.0; CHRM1 agonist: -13.0; CHRM1 PAM: -28.1

What do the screens show for `COc1ccccc1-n1c(O)c(C=NCc2ccccn2)c2ccccc2c1=O`?
M1 PAM parental: 13.0; M1 antag: -9.9; CHO-K1 Ca antag: -2.3; M1 ag parental: 18.1*; CHRM1 agonist: 2.5; CHRM1 PAM: 8.2

How did CCOc1ccc(-c2c(C(=O)N/N=C/c3ccc(C)cc3)nnn2-c2nonc2N)cc1 do in these assays?
M1 PAM parental: 23.2; M1 antag: -15.3; CHO-K1 Ca antag: -11.6; M1 ag parental: 2.5; CHRM1 agonist: 18.6*; CHRM1 PAM: 18.2

How did COc1ccccc1C1c2[nH]c3ccccc3c2CCN1Cc1cnc(C)s1 (stereo unspecified) do in these assays?
M1 PAM parental: 21.4; M1 antag: -1.3; CHO-K1 Ca antag: -5.4; M1 ag parental: 1.0; CHRM1 agonist: -15.4; CHRM1 PAM: -4.6

What do the screens show for `CC(C)C(OC(=O)CN1C(=O)c2ccccc2C1=O)C(=O)NC1CCCC1` (stereo unspecified)?
M1 PAM parental: 10.2; M1 antag: -15.2; CHO-K1 Ca antag: -19.2; M1 ag parental: 1.4; CHRM1 agonist: 0.4; CHRM1 PAM: 7.3

Results for N#Cc1ccc(C23CC4(C2)[C@H](CN(P(=O)(c2ccccc2)c2ccccc2)[C@@H]4c2ccccc2)C3c2ccc(Cl)nc2)cc1 (stereo partly specified) ?
M1 PAM parental: -5.8; M1 antag: 15.4; CHO-K1 Ca antag: -9.9; M1 ag parental: 0.2; CHRM1 agonist: -3.5; CHRM1 PAM: -8.1

Results for CN(C)S(=O)(=O)c1ccc(C(=O)OCC(=O)NCc2ccco2)cc1 ?
M1 PAM parental: 10.5; M1 antag: -4.9; CHO-K1 Ca antag: -11.7; M1 ag parental: 0.1; CHRM1 agonist: -9.6; CHRM1 PAM: 7.2

What do the screens show for `COc1ccc(NC(=O)c2oc3ccc(S(=O)(=O)N4CCC5(CC4)OCCO5)cc3c2C)cc1`?
M1 PAM parental: -2.2; M1 antag: 34.5*; CHO-K1 Ca antag: 7.0; M1 ag parental: 13.2; CHRM1 agonist: 3.3; CHRM1 PAM: -22.1

What do the screens show for `CCOC(=O)CSc1ccc2nnc(-c3cccnc3)n2n1`?
M1 PAM parental: 4.7; M1 antag: -5.6; CHO-K1 Ca antag: -1.6; M1 ag parental: 0.1; CHRM1 agonist: -0.7; CHRM1 PAM: 4.1

Results for CCOC1=C2CN(S(=O)(=O)c3ccc(C)cc3)[C@H](c3ccccc3)C[C@@H]2N(S(=O)(=O)c2ccccc2C)[C@H](c2ccccc2)C1 ?
M1 PAM parental: 11.4; M1 antag: -0.1; CHO-K1 Ca antag: 5.8; M1 ag parental: 0.4; CHRM1 agonist: -4.0; CHRM1 PAM: 6.7
